PubChem BioAssay AID1159580 (chemical genetic matrix, 2015)
The campaign covered roughly 5,500 compounds. About 2,000 (36%) were called active. Another 18% or so got no clear call; they are omitted. Rule as the data show it: active = normalized growth mostly below about 0.91 (no sharp cut-off); inconclusive = no clear call, values can overlap the other calls; inactive = mostly above about 0.92. The list shows a part of the results.

Test: chemical genetic growth profiling, strain panel (AID 1159580);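 also: tested at 20 µM; growth read once vehicle control cultures reached saturation at 30 °C; 1 = growth at the plate median or of vehicle wells; lower values mean less growth of the strain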
Settings: growth OD
[1] = S. cerevisiae deletion strains, locus YAL013W, strain DEP1, active compounds read low
[2] = S. cerevisiae deletion strains, locus YDL101C, strain DUN1, active compounds read low
[3] = S. cerevisiae deletion strains, locus YDR150W, strain NUM1, active compounds read low
[4] = S. cerevisiae deletion strains, locus YEL061C, strain CIN8, active compounds read low
[5] = S. cerevisiae deletion strains, locus YGR078C, strain PAC10, active compounds read low
[6] = S. cerevisiae deletion strains, locus YHR030C, strain SLT2, active compounds read low
[7] = S. cerevisiae deletion strains, locus YHR087W, strain rtc3, active compounds read low
[8] = S. cerevisiae deletion strains, locus YJR043C, strain POL32, active compounds read low
[9] = S. cerevisiae deletion strains, locus YJR075W, strain HOC1, active compounds read low
[10] = S. cerevisiae deletion strains, locus YLR039C, strain RIC1, active compounds read low
[11] = S. cerevisiae deletion strains, locus YLR058C, strain SHM2 (second series), active compounds read low
[12] = S. cerevisiae deletion strains, locus YLR085C, strain ARP6, active compounds read low
[13] = S. cerevisiae deletion strains, locus YLR262C, strain YPT6, active compounds read low
[14] = S. cerevisiae deletion strains, locus YML094W, strain GIM5, active compounds read low
[15] = S. cerevisiae deletion strains, locus YMR219W, strain ESC1, active compounds read low
[16] = S. cerevisiae deletion strains, locus YMR263W, strain SAP30, active compounds read low
[17] = S. cerevisiae deletion strains, locus YNL153C, strain GIM3, active compounds read low
[18] = S. cerevisiae deletion strains, locus YNL298W, strain CLA4 (second series), active compounds read low
[19] = S. cerevisiae deletion strains, locus YNL322C, strain KRE1, active compounds read low
[20] = S. cerevisiae deletion strains, locus YNR030W, strain Alg12, active compounds read low
[21] = S. cerevisiae deletion strains, locus YPL055C, strain LGE1, active compounds read low
[22] = S. cerevisiae deletion strains, locus YPL241C, strain CIN2, active compounds read low
[23] = S. cerevisiae deletion strains, locus YPR135W, strain CTF4, active compounds read low
[24] = S. cerevisiae strains, strain wild type, active compounds read low

Measured: normalized growth

O=C1NN(c2ccccc2)C(=S)Nc2ccccc21
inactive: [1] 1 | S. cerevisiae deletion strains, locus YBR229C, strain ROT2, active compounds read low 1.01 | [2] 0.988 | [3] 0.994 | [4] 1.01 | [5] 0.986 | [6] 0.986 | [7] 1 | S. cerevisiae deletion strains, locus YJL187C, strain SWE1, active compounds read low 0.988 | [8] 0.997 | [9] 0.994 | [10] 0.994 | [11] 1 | [12] 0.984 | [13] 0.999 | [14] 0.987 | [15] 0.999 | [16] 0.996 | S. cerevisiae deletion strains, locus YMR307W, strain GAS1, active compounds read low 0.965 | [17] 0.978 | [18] 1.01 | [19] 1.01 | [20] 1 | [21] 1.02 | [22] 0.98 | [23] 0.979 | [24] 1.01

S=C1NC2(CCCCC2)NN1c1ccccc1
inactive: [2] 0.92 | [3] 0.836 | [7] 0.987 | [8] 0.94 | [9] 0.908 | [11] 0.98 | [15] 0.956 | [19] 0.988
active: [1] 0.869 | S. cerevisiae deletion strains, locus YCL061C, strain MRC1, active compounds read low 0.892 | [4] 0.14 | [5] 0.761 | [6] 0.1 | S. cerevisiae deletion strains, locus YKL190W, strain CNB1, active compounds read low 0.0617 | [10] 0.116 | [12] 0.0768 | [13] 0.114 | [14] 0.0764 | [16] 0.895 | [17] 0.884 | [18] 0.0996 | [20] 0.0942 | S. cerevisiae deletion strains, locus YOL006C, strain TOP1, active compounds read low 0.088 | [21] 0.759 | [22] 0.0946 | [23] 0.223 | [24] 0.0726
